Laboratory results published in PubChem BioAssay AID1256 (The Scripps Research Institute Molecular Screening Center, 2008).
Some of the results follow. Values without a mark were called inactive. No stated cut-off is given here; in the data, active means inhibition above about 20%; inactive means the rest.

Biological target: Neuropeptide Y receptor type 1 (Homo sapiens) (UniProt P25929)
Test: NPY-Y1 receptor antagonists, selectivity check, counter-screen for NPY-Y2 antagonist project, cell-based (AID 1256);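 further: cells challenged with NPY then isoproterenol with cAMP sensed through a CNG channel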
Settings: cell-based NPY-Y1 antagonism counterscreen; at 3.6 µM; active compounds read high

Neuropeptide Y receptor type 1 (Homo sapiens), sequence (P25929 whole entry, looked up): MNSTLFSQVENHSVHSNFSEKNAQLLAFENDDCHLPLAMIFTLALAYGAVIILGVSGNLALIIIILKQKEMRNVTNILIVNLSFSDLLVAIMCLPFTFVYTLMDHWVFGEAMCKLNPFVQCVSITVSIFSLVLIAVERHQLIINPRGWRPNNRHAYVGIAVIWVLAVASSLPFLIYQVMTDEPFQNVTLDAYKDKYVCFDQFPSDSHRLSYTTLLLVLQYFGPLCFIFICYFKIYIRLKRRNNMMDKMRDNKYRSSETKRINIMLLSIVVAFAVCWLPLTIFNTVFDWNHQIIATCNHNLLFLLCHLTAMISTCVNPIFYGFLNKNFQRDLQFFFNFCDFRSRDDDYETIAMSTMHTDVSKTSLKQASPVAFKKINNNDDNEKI

Question: With `O=C(COC(=O)c1ccccc1)Nc1ccc(Cl)cc1C(=O)c1ccccc1` as the compound, how does the inhibition read?
Answer: 17.5%
